Calls of active or inactive are those of the source.
experiment: growth of efflux-deficient E. coli DRC39 – strain DRC39, OD650, 48 h, E. coli filamentation inducers, primary screen (AID 1179);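 further: screen aims at cell division blockers that make cells filament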; settings: E. coli DRC39 delta-acrAB growth, higher = more signal, called active from +8 up or from −8 down

z-score, inactive:
O=C(CS)NCCCCCCNC(=O)[C@@H]1C[C@@H]2C(=O)N3CCC[C@H]3C(=O)N2[C@@H]1c1cccc(OCCO)c1 1.65, COc1ccccc1CN1C(=O)c2ccccc2[C@@H](C(=O)NC(C)C)[C@@H]1c1ccc(CO)cc1 0.0549, C=CCOC(=O)[C@@H]1[C@H]2C(=O)O[C@H](c3ccccc3)[C@H](c3ccccc3)N2[C@H](c2ccc(OCCOC(=O)[C@H]3C[C@H]4C(=O)N[C@@H](CCCCNC(C)=O)C(=O)N4[C@H]3c3cccc(OCCO)c3)cc2)[C@@]12C(=O)Nc1ccc(I)cc12 0.228, O=C1OCC=C[C@H]2OC34C=CCN(Cn5nnc6ccccc65)C(=O)[C@H]3N(CCCCCCO)C(=O)[C@@H]4[C@@H]12 (stereo not given in full) 0.163, COC(=O)Cn1c(C(=O)N2CCCC2)cc2c1C[C@H]1CN(C(=O)c3ccccc3)[C@@](Cc3ccc(F)cc3)(C(=O)OC)[C@@H]21 -0.181, COc1cc(OC)c(C(O)C2C=CC3C(=O)N(c4ccccc4)C(=O)C3N2Nc2ccc(C#N)cc2)cc1Br (stereo not given) -0.0118, COc1ccc([Si](C)(C)[C@@H]2[C@@H](CC(=O)N3CCC[C@H]3CO)O[C@]3(C(=O)N(Cc4ccc(N5C(=O)c6cccc7cccc5c67)cc4)c4ccccc43)[C@H]2C)cc1 -0.138, CC=CC(O)C1C=CC2C(=O)N(c3ccccc3)C(=O)C2N1Nc1ccccc1 (stereo not given) 0.412, CC(C)C(=C=CC[C@@H](O)c1ccccc1OCCO)C[C@@H](O)COCc1ccccc1 1.51, CC(C)(C)N1CC=CC23O[C@@H]4C=CCOC(=O)[C@@H]4[C@H]2C(=O)N(CCCO)[C@@H]3C1=O (stereo not given in full) -0.955, COc1c(C)cc(-c2cc3c(c(-c4ccccc4)n2)[Si](C(C)C)(C(C)C)OC3)cc1C 0.319, Cc1ccc(S[C@]2(C(=O)NCC(C)C)CC(=O)N(Cc3ccccc3Cl)[C@@H]2c2ccc(CO)cc2I)cc1 0.0686, O=C1O[C@@H](c2ccccc2)[C@@H](c2ccccc2)N2[C@@H](c3ccccc3OCCO)[C@]3(C(=O)Nc4ccc(C#CC5=CCCCC5)cc43)[C@@H](C(=O)NC[C@H](O)c3ccccc3)[C@H]12 -0.208, O=C(O)[C@H](Cc1ccccc1)n1cc(-c2ccccn2)nn1 0.23, CC1CC/C=C\[C@H]2OC34C=CCN(CCN5CCOCC5)C(=O)[C@H]3N(CCO)C(=O)[C@@H]4C2C(=O)O1 (stereo not given in full) -0.557, CCOC(=O)C[C@H]1[C@H](OC(=O)c2ccc(-c3ccccc3)cc2)[C@@H](NC(=O)C2CCCCC2)c2cc(OCCCO)ccc2N1C(=O)c1ccccc1 -0.566, COCCCNC(=O)[C@@]1(Sc2ccc(C)cc2)CC(=O)N(Cc2cc(C(F)(F)F)cc(C(F)(F)F)c2)[C@@H]1c1ccc(CO)cc1 0.231, CCCC[C@@H]1C[C@H]1[C@@H](NC(=O)c1cccnc1)c1ccc(-c2ccccc2)cc1 -0.762, O=C1O[C@@H](c2ccccc2)[C@@H](c2ccccc2)N2[C@@H](c3ccc(O)cc3)[C@]3(C(=O)Nc4ccc(C#CCCO)cc43)[C@@H](C(=O)Nc3nc4ccccc4s3)[C@H]12 0.282, O=C(O)[C@]1(Cc2ccccc2)N=C(c2ccc(OCCCO)cc2)O[C@@H]1c1ccccc1 1.01, Cc1ccc(S[C@]2(C(=O)NCc3ccccc3)CC(=O)N(C(C)C)[C@@H]2c2ccc(CO)cc2I)cc1 0.329, Cc1ccc(C(C)CC(O)C2C=CC3C(=O)N(c4ccccc4)C(=O)C3N2Nc2ccc(C(C)C)cc2)o1 (stereo not given) -0.682, C=CC[C@]12N=C(c3ccc(OCCCO)cc3)O[C@H]1c1ccccc1N(C)C2=O -0.487, C=C(COC)/C(=C/C[C@@H](OC(=O)c1ccncc1)c1ccc(CO)o1)c1cnc2ccccc2c1 0.0648, O=C1NC(=O)C2C1C=CC(C(O)c1cc(C(F)(F)F)cc(C(F)(F)F)c1)N2Nc1ccc(Cl)cc1Cl (stereo not given) -1.13
